D1 antag: Antagonist of Human D 1 Dopamine Receptor: qHTS. D(1A) dopamine receptor (Homo sapiens), P21728. HEK293 TREx D1 cells, calcium flux, dopamine EC80; stronger effect = lower value. activity change, negative = inhibition, % at 10 µM. 360,000 compounds, 3.2% hits. AID 504652, 2011; in the data active = activity change below about -30%
Target sequence (P21728 whole entry, looked up): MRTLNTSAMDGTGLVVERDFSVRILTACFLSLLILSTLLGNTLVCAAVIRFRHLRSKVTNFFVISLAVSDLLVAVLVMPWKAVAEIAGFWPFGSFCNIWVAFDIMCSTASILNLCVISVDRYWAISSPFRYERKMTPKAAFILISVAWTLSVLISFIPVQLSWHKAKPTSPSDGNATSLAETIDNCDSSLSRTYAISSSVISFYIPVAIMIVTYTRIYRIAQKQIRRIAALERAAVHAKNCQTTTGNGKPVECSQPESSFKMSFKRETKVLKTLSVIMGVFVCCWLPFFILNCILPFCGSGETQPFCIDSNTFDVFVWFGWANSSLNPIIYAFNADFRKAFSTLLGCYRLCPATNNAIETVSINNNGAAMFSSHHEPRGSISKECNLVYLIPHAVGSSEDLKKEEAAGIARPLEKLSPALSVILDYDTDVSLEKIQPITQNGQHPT
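Allosteric or orthosteric antagonism assessed as attenuation of the calcium response to EC80 dopamine, added 180 s after compound, in induced HEK293 Trex D1 cells loaded with no-wash calcium dye.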
D1 agonist: Allosteric Agonists of the Human D1 Dopamine Receptor: qHTS; D(1A) dopamine receptor (Homo sapiens), P21728; HEK293 T-REx D1 cells, calcium flux, agonist mode; activation, % at 2 µM; 360,000 compounds, 1% hits; AID 504660, 2011; in the data active = activation above about 30%
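Inducible HEK293 T-REx D1 cells, force-coupled to calcium signalling, were plated at 4000 cells/well with tetracycline and held overnight at 30 C. After no-wash calcium dye loading, compound-evoked calcium rise over 180 s flagged agonists.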
TRHR agonist-1: qHTS for Small Molecule Agonists and Allosteric Enhancers of Human TRH Receptor: Primary Screen for Agonists; Thyrotropin-releasing hormone receptor (Homo sapiens), P34981; TRHR cells, calcium flux fluo-8, FDSS agonist mode; activation, % at 2 µM; 360,000 compounds, 0.18% hits; AID 493084, 2011; in the data active = activation above about 30%
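Steps: seed TRHR cells overnight; add fluo-8 no-wash Ca dye, RT 30 min–1.5 h; record 10 s baseline; pin-transfer compounds; monitor fluorescence 1 cycle/s for the agonist window. Calcium increases flag candidate agonists.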
D1 potentiator: Potentiators of Human D1 Dopamine Receptor: qHTS; D(1A) dopamine receptor (Homo sapiens), P21728; HEK293 TREx D1 cells, calcium flux, dopamine EC20 potentiation; potentiation, % at 10 µM; 360,000 compounds, 0.036% hits; AID 504651, 2011; in the data active = potentiation above about 30%
TRHR enhancer-1: qHTS for Small Molecule Agonists and Allosteric Enhancers of Human TRH Receptor: Primary Screen for Enhancers. enhancement, % at 2 µM. 360,000 compounds, 0.66% hits. TRHR cells, fluo-8 calcium fluorescence, EC20 TRH enhancement; in the data active = enhancement above about 30%
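TRHR-expressing cells loaded with fluo-8 calcium dye were read kinetically (ex 480/em 530) during compound addition, then stimulated with an EC20 of TRH (10 nM final). Enhancement of the Gq-mediated intracellular calcium response was scored.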
GRP78 ERSR act: qHTS for Inducers of the Endoplasmic Reticulum Stress Response (ERSR) in Human Glioma: qHTS; U87-MG GRP78 promoter luciferase reporter, 16 h; 420,000 compounds, 0.02% hits; Potency, µM, most hits filed as activators; AID 602332, 2012; note: series mostly up to about 76 µM; nearly all actives have a fitted effect of over 35% in size
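Stably transfected U87-MG human glioma cells carrying a GRP78-based luminescent sensor were seeded at 1000 cells/well, pin-dosed with compounds and incubated 16 h. Luciferase reagent was then added, and end-point luminescence was read after 10 min at room temperature.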
TRHR enhancer-2: qHTS for Small Molecule Agonists and Allosteric Enhancers of Human TRH Receptor: Confirmation Screen for Enhancers; activity change, negative = inhibition, % at 46.1 µM; shares compounds with TRHR enhancer-1; 970 tested, under 10 active; TRH receptor cell assay, enhancer confirmation qHTS;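 note: compound effect scored on response to added TRH at EC20 of 10 nM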
TRHR agonist-2: qHTS for Small Molecule Agonists and Allosteric Enhancers of Human TRH Receptor: Confirmation Screen for Agonists | shares compounds with TRHR enhancer-1 | TRHR-expressing cells, agonist activation read-out | Potency, µM (doses to about 46.1 µM), usual class: activators | 970 compounds, 8% hits | AID 493078, 2011; note: nearly all actives have a fitted effect of over 75% in size
Of the large screens only hits and unclear results are named; the others gave an inactive call (follow-up assays come after a bar, where shown). In the library only some 4% were active in any assay of this set; here they are far more common. Unless noted, calls come from the whole dose curve; as a rule, active = well fitted curve in the direction sought with a large enough effect; inconclusive = small, poorly fitted or top-dose-only effect, or another doubt; inactive = no such curve, though single readings can be large; an effect the other way counts as inactive or inconclusive.

CCOC(=O)c1cc(CC)sc1NC(=O)COC(=O)c1ccccn1	TRHR agonist-1 36 | TRHR enhancer-2 inactive | TRHR agonist-2 inactive
C/C=C/OC(=O)NC(c1cccc(C)c1)[C@@]1(C(=O)OCC)CCCC1=O (stereo not given in full)	none (no result: D1 antag, D1 agonist, TRHR agonist-1, D1 potentiator, TRHR enhancer-1)
COc1ccccc1C(=O)N1CCN(Cc2cn[nH]c2-c2ccc(F)cc2F)CC1	TRHR enhancer-1 57.0 | TRHR enhancer-2 inactive | TRHR agonist-2 inactive
Cc1cc(C)n(-c2nc3nonc3nc2-n2nc(C)cc2C)n1	TRHR enhancer-1 54.2 | TRHR enhancer-2 inactive | TRHR agonist-2 inactive
Cc1[nH]n(-c2ccccc2)c(=O)c1C=NC1CCCCC1	TRHR enhancer-1 43.9 | TRHR enhancer-2 inactive | TRHR agonist-2 inactive
COc1ccc(CN(C)C(=O)C23CC4CC(CC(C4)C2)C3)c(OC)c1	none
N/C(=N\OC(=O)COc1ccc([N+](=O)[O-])cc1)c1ccncc1	none
COc1ccc(/C=N/n2c(-c3cc(C)[nH]n3)n[nH]c2=S)cc1	none
CCOC(=O)c1[nH]c(CO)c(C(=O)OCC)c1C	none
COc1ccc(NC(=O)c2nc(C)c(C3(C)CC(c4ccccc4)=NO3)s2)cc1 (stereo not given)	none
CN(Cc1cccc(C(F)(F)F)c1)C(=O)[C@H]1O[C@@H](n2ccc(N)nc2=O)[C@H](O)[C@@H]1O	none (no result: D1 antag, D1 agonist, TRHR agonist-1, D1 potentiator, TRHR enhancer-1)
Cc1ccc(C(=O)NCc2ccc(N(C)C)cc2)cc1NC(=O)c1nsc2ccccc12	none
O=C(Nc1ccc(Cl)cc1Cl)c1ccc2c(=O)n3c(nc2c1)CCC3	none | TRHR enhancer-2 inactive | TRHR agonist-2 inconclusive
COc1ccc(-c2nc3scc(CCNS(=O)(=O)c4cccc(C(C)=O)c4)n3n2)cc1	none (no result: D1 antag)
COc1ccc(CCNC(=O)CN2CCOc3ccccc32)cc1OC	TRHR enhancer-1 58.4 | TRHR enhancer-2 inactive | TRHR agonist-2 inactive
CCOC(=O)CSc1nnc(CNC(=O)c2cccs2)n1-c1cc(C)ccc1C	none
Nc1nc(CN2CCN(c3ccccc3)CC2)nc(Nc2ccc(Cl)cc2)n1	D1 antag -40
COCCOc1cc2ncnc(N3CCC(C(=O)O)CC3)c2cc1OCCOC	TRHR enhancer-1 43 | TRHR enhancer-2 inactive | TRHR agonist-2 inactive
COc1ccc(N(Cc2ccccc2)C(=O)CSc2nnc(Cn3nnc4ccccc43)o2)cc1	none
Cc1ccc(C)c(C2=CSC3=NCCN23)c1	TRHR enhancer-1 67.6 | TRHR enhancer-2 inactive | TRHR agonist-2 inactive
COc1cc2ncnc(NCc3ccco3)c2cc1OC	TRHR enhancer-1 75 | TRHR enhancer-2 inactive | TRHR agonist-2 inactive
Cn1nc(C(F)(F)F)c(CNC(=O)C(C)(C)CCl)c1N1CCOCC1	none
COc1ccc(S(=O)(=O)N(NC2=NS(=O)(=O)c3ccccc32)C(=O)C(C)C)cc1	none
O=C(COC(=O)c1ccccc1OCc1cccc(Br)c1)Nc1ccc(Br)cc1	none (no result: D1 antag, D1 agonist, TRHR agonist-1, D1 potentiator, TRHR enhancer-1)
Cc1ccc(CNC(=O)c2ccc3c(c2)c(C)c(C)n3Cc2ccccc2)o1	none
COc1ccccc1N(CC(=O)NCCSCc1ccccc1)S(C)(=O)=O	none
CC(=O)N/C(=C\c1ccc(C)o1)C(=O)NCc1ccccc1	none
CCc1ccc2nc(/N=C(\N)NC(=O)c3ccccc3)nc(C)c2c1	TRHR enhancer-1 45 | TRHR enhancer-2 inactive | TRHR agonist-2 inactive
COc1ccc(C(=O)NC2CC2)cc1OC1CCN(C(C)CSC)CC1 (stereo not given)	none | TRHR enhancer-2 inactive | TRHR agonist-2 inactive
Cc1nc2cc(O)ccc2n1C	TRHR enhancer-1 61 | TRHR enhancer-2 inactive | TRHR agonist-2 inactive
Nc1ccc(C(=O)OCC(=O)NC(=O)c2ccccc2)cc1[N+](=O)[O-]	TRHR enhancer-1 54.9 | TRHR enhancer-2 inactive | TRHR agonist-2 inactive
COc1ccc(S(=O)(=O)N(C)Cc2ccc3c(c2)OCCO3)cc1	none
CC(C)=CCc1c(O)ccc(C(=O)Cc2ccccc2)c1O	TRHR enhancer-1 67 | TRHR enhancer-2 inactive | TRHR agonist-2 inconclusive
CCc1ccc(CN(C)CC(O)COc2cccc3ccccc23)cc1 (stereo not given)	TRHR enhancer-1 42.3 | TRHR enhancer-2 inconclusive | TRHR agonist-2 inactive
CCS(=O)(=O)c1ncc(Cl)c(C(=O)Nc2ccccc2OC)n1	GRP78 ERSR act inconclusive
CCN(CC)S(=O)(=O)c1cc(C(=O)Nc2cccnc2)ccc1Cl	none (no result: D1 antag)
CCNc1nc(NCC)n2c(SCC(=O)Nc3ccc(C)c(C)c3)nnc2n1	TRHR enhancer-1 45 | TRHR enhancer-2 inactive | TRHR agonist-2 inactive
CCOCc1c(C(=O)Nc2ccccc2N2CCN(C)CC2)oc2ccccc12	TRHR enhancer-1 43.9 | TRHR enhancer-2 inactive | TRHR agonist-2 inactive
Cc1cc(NC(=O)CCN2C(=O)c3ccccc3C2=O)no1	TRHR enhancer-1 56.3 | TRHR enhancer-2 inactive | TRHR agonist-2 inactive
Cc1ccc2oc(C(=O)N(C)Cc3ccc(C)o3)c(C)c2c1	none
CCCCCCCCCCCCCC(=O)N[C@@H](C)[C@H](O)c1ccccc1	none (no result: D1 antag, D1 agonist, TRHR agonist-1, D1 potentiator, TRHR enhancer-1)
O=C(CSc1ccc(-c2ccc(F)cc2)nn1)N1CCOCC1	TRHR enhancer-1 49.7 | TRHR enhancer-2 inactive | TRHR agonist-2 inactive
COC(=O)c1c(C)oc(C)c1S(=O)(=O)NCc1ccco1	none
COc1cc(C2OC(=O)c3c2ccc(OC)c3OC)ccc1O (stereo not given)	none (no result: GRP78 ERSR act)
CCOc1ccc(C(=O)Nc2ccc(N3CCN(C)CC3)cc2)cc1[N+](=O)[O-]	TRHR enhancer-1 63 | TRHR enhancer-2 inactive | TRHR agonist-2 inactive
O=C(N/C(=C/c1ccc(Br)cc1)C(=O)N1CCOCC1)c1ccc(Br)o1	TRHR enhancer-1 97.4 | TRHR enhancer-2 inactive | TRHR agonist-2 inactive
Cc1ccc(NCC(=O)Nc2ccc(Br)cc2)cc1C	D1 antag -48, TRHR enhancer-1 70 | TRHR enhancer-2 inactive | TRHR agonist-2 inactive
